Test results from the supplement of paper PMC11732987, “Enantioselective OTUD7B fragment discovery through chemoproteomics screening and high-throughput optimisation” (Communications Chemistry, 2025).

Experiments:
Test in all cases: log2 ratio of Biotin-Ahx-Ub-VS probe labelling (fragment/DMSO); higher = less target engagement (more negative = stronger competition), active = hit call of the paper (q ≤ 0.05, log2 ratio ≤ -1)
Settings in all cases: compound concentration: 200 uM; treatment time: 3 h
USP42 = molecular target: T1, USP42 (UniProt Q9H9J4)
T1 sequence (whole entry): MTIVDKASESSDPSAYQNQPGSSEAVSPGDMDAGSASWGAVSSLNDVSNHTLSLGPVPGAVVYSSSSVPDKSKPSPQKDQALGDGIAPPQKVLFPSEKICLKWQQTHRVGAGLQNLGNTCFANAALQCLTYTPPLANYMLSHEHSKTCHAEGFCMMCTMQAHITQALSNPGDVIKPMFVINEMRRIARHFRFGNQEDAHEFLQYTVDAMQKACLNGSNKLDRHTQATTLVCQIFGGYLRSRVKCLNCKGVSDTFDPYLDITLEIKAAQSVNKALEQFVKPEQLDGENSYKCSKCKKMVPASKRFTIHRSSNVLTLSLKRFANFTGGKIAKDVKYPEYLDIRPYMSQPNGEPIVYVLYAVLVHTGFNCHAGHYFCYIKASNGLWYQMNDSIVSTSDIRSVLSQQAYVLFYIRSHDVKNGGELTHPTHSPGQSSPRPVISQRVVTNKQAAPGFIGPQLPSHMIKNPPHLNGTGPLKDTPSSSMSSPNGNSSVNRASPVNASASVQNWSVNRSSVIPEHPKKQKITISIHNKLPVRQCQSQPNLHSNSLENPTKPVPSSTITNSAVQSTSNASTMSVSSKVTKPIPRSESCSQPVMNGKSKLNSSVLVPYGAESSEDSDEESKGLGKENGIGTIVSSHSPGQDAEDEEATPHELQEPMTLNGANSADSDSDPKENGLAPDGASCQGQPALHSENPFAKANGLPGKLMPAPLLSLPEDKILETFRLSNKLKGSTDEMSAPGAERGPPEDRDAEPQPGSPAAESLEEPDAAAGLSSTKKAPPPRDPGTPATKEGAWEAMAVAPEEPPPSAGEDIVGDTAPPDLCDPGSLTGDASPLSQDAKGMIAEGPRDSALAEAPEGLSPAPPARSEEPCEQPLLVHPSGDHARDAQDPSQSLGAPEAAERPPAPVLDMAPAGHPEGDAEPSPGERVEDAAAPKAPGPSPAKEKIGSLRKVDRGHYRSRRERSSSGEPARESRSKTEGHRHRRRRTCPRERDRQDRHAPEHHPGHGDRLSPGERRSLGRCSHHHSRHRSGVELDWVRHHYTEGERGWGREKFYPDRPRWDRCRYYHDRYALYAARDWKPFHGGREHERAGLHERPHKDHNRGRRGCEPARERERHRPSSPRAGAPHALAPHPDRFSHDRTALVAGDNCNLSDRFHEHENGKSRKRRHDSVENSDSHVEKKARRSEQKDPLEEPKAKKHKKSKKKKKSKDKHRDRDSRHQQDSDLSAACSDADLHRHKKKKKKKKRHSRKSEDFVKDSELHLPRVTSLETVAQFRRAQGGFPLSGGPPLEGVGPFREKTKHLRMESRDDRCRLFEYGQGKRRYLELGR
In short: (§1)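 Labelled DUBs from HEK293T lysate were NeutrAvidin-enriched, digested with LysC and trypsin, and run by diaPASEF LC-MS/MS. Before that, each 495 µg sample in Tris/CHAPS/IGEPAL buffer with protease inhibitors was treated in triplicate with fragment at 200 µM or vehicle for 3 h, then with Biotin-Ahx-Ub-VS at 0.5 µM final for 1 h. Values are average log2 ratios of fragment over vehicle by unpaired t-test, based on global-median-normalised Spectronaut label-free quantities from proteins with ≥2 unique peptides.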

USP46 = USP46 (UniProt P62068)
In short: as §1

USP47 = molecular target: T2, USP47 (UniProt Q96K76)
T2 sequence (whole entry): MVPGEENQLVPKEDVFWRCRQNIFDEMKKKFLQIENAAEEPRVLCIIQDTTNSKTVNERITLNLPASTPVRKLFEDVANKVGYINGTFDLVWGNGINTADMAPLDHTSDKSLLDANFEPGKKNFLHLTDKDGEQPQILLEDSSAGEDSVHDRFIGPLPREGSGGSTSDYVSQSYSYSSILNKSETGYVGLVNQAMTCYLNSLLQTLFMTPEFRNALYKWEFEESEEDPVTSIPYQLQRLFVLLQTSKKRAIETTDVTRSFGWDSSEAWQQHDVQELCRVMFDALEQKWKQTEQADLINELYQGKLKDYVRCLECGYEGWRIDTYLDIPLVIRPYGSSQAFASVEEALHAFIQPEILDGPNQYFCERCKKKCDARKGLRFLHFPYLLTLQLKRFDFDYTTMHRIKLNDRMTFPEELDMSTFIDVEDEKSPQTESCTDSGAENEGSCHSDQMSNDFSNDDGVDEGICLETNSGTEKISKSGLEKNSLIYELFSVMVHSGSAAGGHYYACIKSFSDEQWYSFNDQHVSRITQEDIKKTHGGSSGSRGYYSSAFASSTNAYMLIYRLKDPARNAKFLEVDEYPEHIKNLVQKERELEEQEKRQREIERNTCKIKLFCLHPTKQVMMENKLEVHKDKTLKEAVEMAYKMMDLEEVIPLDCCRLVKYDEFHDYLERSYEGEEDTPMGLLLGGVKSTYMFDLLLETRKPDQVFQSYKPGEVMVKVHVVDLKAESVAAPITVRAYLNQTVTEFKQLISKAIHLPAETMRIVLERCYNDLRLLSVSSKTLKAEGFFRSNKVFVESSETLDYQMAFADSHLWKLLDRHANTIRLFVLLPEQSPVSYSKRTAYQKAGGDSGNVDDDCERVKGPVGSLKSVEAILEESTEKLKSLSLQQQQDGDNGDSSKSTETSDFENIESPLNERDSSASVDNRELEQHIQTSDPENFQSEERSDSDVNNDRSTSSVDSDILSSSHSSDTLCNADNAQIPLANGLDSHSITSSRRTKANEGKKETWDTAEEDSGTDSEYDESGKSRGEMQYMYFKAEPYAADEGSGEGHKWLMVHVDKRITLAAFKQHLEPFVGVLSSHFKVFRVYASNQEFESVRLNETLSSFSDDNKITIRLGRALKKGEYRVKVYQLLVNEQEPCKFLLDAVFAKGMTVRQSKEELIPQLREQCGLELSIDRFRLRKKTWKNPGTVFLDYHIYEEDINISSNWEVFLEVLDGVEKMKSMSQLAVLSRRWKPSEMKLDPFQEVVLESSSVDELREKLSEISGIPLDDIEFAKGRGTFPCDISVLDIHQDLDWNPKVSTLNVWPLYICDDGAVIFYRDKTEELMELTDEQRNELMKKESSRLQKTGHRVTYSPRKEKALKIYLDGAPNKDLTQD
In short: as §1

USP48 = molecular target: T3, USP48 (UniProt Q86UV5)
T3 sequence (whole entry): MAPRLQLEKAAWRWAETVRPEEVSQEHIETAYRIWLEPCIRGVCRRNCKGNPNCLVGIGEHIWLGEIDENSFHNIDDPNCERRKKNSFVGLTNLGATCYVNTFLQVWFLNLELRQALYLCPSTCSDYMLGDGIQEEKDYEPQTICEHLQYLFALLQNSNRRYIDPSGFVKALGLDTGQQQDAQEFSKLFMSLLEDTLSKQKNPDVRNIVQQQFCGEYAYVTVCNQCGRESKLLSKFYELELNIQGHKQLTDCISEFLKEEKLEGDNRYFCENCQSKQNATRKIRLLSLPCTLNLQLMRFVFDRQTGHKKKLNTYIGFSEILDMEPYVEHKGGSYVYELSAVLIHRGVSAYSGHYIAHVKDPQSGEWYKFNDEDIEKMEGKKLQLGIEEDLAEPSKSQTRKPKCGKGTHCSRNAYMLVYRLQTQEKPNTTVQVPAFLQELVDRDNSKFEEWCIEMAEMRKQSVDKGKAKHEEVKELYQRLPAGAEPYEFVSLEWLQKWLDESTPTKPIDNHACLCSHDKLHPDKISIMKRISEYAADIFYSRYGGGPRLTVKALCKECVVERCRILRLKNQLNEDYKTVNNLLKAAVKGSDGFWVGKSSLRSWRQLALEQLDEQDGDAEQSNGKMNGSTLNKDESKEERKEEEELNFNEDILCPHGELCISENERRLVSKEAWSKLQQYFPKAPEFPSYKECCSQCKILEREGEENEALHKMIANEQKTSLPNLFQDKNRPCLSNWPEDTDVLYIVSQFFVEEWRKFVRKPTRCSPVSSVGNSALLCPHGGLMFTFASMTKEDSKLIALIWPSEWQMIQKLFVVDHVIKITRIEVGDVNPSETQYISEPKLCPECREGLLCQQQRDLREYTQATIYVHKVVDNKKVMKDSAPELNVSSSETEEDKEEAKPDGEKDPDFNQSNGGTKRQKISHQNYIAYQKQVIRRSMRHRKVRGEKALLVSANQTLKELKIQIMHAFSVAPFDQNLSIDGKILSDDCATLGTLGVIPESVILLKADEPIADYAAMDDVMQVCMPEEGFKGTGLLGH
In short: as §1

USP5 = molecular target: T4, USP5 (UniProt P45974)
T4 sequence (whole entry): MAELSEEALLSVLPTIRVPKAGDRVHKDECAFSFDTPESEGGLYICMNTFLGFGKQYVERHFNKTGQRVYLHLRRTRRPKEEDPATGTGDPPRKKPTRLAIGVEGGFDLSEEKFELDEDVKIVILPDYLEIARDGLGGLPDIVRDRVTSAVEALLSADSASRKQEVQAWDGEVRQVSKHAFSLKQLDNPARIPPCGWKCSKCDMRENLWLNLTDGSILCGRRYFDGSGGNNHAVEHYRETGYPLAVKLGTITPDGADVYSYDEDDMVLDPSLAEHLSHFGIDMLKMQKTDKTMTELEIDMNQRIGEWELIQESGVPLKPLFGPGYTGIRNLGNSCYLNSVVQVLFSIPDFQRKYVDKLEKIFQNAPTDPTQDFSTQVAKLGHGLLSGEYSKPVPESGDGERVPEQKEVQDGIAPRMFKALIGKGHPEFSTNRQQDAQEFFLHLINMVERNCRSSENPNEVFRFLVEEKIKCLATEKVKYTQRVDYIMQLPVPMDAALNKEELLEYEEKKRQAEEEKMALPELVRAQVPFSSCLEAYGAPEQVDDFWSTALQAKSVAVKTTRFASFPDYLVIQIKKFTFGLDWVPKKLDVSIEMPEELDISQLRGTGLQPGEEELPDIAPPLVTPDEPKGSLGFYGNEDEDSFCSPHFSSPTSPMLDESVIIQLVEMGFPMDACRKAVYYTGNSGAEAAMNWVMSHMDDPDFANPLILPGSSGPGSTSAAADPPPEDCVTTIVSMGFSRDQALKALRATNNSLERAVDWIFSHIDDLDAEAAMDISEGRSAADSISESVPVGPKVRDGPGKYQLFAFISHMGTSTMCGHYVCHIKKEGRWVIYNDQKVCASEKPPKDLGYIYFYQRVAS
In short: as §1

USP54 = USP54 (UniProt Q70EL1)
In short: as §1

USP7 = USP7 (UniProt Q93009)
In short: as §1

USP8 = molecular target: T5, USP8 (UniProt P40818)
T5 sequence (whole entry): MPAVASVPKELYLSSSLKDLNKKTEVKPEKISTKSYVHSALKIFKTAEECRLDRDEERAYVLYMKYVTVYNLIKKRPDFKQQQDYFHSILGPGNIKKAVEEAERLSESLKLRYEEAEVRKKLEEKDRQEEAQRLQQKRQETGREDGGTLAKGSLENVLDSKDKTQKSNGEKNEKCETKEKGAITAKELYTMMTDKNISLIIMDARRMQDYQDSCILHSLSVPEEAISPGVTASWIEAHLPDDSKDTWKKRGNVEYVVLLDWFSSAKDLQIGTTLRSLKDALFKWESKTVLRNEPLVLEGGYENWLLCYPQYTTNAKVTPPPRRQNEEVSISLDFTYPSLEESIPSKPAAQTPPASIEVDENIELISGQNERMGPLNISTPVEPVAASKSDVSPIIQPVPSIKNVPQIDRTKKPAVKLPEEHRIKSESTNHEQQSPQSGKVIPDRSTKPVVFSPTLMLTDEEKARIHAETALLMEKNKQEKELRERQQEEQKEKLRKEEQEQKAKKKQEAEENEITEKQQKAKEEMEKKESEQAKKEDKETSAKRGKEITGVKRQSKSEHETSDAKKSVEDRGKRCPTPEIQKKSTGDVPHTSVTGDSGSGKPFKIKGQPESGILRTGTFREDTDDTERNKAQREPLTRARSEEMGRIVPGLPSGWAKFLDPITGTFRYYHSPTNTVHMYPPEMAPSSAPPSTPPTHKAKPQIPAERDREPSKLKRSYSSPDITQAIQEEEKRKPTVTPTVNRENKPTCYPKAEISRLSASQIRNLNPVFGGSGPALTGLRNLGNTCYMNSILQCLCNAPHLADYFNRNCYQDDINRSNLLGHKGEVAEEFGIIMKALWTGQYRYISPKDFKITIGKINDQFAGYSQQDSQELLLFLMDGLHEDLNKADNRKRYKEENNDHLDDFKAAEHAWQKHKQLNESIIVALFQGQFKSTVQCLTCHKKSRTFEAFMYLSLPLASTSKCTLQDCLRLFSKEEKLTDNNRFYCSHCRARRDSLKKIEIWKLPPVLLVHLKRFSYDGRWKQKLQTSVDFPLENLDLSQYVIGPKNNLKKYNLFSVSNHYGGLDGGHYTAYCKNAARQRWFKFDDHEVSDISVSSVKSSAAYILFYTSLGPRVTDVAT
In short: as §1

USP9X = USP9X (UniProt Q93008)
In short: as §1

UniProt O00487 = molecular target: UniProt O00487
In short: as §1

Measured: log2 ratio of Biotin-Ahx-Ub-VS probe labelling

Sequence of UniProt O00487 (O00487 whole entry): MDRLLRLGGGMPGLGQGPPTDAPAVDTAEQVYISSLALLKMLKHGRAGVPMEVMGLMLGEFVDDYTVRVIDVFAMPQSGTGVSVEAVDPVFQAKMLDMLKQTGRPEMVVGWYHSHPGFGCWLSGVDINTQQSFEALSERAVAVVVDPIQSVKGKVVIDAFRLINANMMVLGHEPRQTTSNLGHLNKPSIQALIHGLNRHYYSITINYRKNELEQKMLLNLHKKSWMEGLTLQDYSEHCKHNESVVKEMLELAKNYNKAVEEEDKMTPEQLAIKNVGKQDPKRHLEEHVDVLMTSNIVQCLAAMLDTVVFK
Sequence of USP7 (Q93009 whole entry, looked up): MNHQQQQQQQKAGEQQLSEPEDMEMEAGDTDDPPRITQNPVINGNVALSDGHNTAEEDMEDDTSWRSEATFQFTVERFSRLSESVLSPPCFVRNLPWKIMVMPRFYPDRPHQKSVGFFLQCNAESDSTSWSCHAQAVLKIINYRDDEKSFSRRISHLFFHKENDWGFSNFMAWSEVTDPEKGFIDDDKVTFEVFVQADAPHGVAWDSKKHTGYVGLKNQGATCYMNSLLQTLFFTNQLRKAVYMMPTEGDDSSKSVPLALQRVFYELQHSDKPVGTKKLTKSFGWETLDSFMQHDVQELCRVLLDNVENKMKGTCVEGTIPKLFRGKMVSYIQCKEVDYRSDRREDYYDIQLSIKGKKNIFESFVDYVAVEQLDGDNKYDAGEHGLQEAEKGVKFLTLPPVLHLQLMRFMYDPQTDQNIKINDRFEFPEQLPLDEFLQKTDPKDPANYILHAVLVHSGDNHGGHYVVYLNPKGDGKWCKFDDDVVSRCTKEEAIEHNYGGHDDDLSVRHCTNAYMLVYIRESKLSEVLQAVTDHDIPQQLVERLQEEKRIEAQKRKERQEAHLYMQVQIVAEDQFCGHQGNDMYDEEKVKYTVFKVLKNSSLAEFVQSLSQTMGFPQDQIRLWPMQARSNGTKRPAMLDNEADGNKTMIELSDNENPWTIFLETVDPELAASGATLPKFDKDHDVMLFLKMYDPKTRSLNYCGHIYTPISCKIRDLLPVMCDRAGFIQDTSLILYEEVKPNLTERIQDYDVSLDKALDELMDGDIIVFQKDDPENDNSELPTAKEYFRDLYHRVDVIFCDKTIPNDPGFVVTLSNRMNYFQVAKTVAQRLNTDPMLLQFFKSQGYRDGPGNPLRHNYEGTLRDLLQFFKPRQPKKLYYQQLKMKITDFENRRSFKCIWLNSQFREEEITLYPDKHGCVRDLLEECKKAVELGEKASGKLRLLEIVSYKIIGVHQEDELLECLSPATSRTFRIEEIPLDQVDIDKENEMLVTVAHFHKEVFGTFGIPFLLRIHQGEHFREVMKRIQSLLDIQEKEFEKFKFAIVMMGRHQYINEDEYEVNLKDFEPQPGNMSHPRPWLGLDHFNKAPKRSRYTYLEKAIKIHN
Sequence of USP46 (P62068 whole entry): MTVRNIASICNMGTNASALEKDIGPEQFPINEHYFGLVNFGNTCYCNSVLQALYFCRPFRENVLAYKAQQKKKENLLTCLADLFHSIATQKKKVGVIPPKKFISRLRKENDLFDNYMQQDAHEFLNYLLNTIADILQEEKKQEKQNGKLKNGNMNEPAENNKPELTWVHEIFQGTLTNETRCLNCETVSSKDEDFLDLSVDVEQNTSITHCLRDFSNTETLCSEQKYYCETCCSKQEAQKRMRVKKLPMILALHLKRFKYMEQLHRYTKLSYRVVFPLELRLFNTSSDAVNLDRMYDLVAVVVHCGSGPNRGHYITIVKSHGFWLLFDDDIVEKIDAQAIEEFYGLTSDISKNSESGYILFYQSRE
Sequence of USP9X (Q93008 whole entry): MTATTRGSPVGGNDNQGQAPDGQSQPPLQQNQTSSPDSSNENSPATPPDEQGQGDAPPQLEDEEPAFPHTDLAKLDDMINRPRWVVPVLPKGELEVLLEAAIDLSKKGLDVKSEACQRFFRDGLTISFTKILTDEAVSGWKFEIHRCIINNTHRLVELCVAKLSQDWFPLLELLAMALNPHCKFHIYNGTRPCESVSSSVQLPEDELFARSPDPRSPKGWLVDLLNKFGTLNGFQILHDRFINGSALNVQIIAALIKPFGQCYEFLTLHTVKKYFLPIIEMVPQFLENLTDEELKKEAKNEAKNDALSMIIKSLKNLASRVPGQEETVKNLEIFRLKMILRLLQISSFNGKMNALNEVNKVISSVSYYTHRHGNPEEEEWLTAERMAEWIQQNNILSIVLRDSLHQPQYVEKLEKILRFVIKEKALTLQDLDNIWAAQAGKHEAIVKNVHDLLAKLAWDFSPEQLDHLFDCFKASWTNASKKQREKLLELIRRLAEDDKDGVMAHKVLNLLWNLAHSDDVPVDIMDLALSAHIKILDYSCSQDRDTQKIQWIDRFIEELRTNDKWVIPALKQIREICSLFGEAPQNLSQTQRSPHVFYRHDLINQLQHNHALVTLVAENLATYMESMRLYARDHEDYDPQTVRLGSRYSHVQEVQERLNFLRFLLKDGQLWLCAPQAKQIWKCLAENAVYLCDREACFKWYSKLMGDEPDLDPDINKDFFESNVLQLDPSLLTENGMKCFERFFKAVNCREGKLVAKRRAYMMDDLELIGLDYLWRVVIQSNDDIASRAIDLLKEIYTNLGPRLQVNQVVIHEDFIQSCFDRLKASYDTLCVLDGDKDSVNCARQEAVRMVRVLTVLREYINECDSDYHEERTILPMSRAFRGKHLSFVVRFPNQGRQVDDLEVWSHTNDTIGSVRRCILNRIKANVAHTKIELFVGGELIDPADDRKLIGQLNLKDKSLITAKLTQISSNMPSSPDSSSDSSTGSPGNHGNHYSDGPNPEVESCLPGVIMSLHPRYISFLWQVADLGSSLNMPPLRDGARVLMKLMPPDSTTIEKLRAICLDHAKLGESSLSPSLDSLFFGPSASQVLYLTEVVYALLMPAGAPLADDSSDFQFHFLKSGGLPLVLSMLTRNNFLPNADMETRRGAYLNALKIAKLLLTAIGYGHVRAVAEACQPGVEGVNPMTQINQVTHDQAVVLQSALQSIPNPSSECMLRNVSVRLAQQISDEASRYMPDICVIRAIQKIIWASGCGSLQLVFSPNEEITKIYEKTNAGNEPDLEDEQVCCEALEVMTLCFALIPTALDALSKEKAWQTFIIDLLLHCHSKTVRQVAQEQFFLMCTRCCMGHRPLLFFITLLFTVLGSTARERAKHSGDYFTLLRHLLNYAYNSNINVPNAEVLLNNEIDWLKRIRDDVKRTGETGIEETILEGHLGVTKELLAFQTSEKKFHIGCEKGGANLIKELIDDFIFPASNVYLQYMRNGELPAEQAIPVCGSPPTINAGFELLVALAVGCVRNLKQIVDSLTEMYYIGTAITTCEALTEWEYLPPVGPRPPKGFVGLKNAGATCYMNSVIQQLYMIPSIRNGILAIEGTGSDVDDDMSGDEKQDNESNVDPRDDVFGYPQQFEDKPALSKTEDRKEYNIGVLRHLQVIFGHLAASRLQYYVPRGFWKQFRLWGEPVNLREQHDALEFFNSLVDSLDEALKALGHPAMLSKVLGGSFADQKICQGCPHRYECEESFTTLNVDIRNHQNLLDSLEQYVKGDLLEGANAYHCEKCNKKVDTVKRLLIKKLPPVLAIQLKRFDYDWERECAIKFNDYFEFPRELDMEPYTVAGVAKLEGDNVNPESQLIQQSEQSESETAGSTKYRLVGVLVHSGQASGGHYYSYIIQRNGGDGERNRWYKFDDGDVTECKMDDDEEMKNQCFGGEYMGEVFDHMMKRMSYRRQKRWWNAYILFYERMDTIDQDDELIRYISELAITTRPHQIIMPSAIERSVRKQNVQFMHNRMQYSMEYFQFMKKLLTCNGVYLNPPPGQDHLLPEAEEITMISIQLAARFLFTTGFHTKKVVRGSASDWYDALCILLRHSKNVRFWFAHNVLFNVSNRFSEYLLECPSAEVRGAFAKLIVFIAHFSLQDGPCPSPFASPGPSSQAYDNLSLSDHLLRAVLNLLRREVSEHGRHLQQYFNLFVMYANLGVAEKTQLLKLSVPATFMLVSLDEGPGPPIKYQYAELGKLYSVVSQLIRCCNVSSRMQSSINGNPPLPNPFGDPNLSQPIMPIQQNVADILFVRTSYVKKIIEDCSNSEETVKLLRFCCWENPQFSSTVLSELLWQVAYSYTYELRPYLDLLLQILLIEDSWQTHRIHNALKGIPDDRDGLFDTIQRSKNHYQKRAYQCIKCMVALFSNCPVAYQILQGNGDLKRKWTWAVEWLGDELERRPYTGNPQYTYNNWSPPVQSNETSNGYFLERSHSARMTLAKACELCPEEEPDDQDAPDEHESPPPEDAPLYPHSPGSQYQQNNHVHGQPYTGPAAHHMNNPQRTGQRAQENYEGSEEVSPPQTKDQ

Cl.O=C(CCl)NCCN1CCc2ccccc21
inactive: USP42 -0.219 | USP46 -0.521 | USP47 0.103 | USP48 -0.343 | USP5 -0.362 | USP54 0.277 | USP7 -0.711 | USP8 -0.959 | USP9X -0.798 | UniProt O00487 -0.255
